Experimental findings from PubChem BioAssay AID778 (Sanford-Burnham Center for Chemical Genomics, 2007) are described below.

Structures are written as SMILES. Screen size: about 96,000 compounds; about 20,000 (21%) were called active. Not all results are given here. Unmarked numbers belong to inactive results.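 How the source made its calls: active means CYP2C19 inhibition above a set limit at 5 µM in the primary screen (cut at about 50% in these data); inactive means the rest.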

Sequence of Cytochrome P450 2C19 (Homo sapiens) (P33261 whole entry, looked up): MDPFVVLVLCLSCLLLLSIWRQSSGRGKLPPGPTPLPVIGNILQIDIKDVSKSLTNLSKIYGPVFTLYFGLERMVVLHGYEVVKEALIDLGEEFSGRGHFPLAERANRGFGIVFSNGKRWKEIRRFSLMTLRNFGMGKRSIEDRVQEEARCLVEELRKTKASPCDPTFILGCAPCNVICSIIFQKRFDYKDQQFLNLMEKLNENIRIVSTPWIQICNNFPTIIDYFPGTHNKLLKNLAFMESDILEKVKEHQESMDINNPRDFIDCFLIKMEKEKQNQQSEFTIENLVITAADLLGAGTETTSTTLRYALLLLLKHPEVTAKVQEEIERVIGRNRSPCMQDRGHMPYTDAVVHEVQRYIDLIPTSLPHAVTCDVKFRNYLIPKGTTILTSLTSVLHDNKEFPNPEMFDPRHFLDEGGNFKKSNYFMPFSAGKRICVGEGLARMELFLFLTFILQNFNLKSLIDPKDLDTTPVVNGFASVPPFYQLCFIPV

This assay addresses Cytochrome P450 2C19 (Homo sapiens) (UniProt P33261). The assay can be described thus: blockers of cytochrome P450 2C19 activity – biochemical, luminescence, ADME assay, primary screen (AID 778).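 Further: plate controls were negative control wells for no effect and 2.5 mM tranylcypromine positive control for full effect.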 Conditions: CYP2C19 Supersomes, luciferin-H EGE luminescence, 30 min; at 5 µM; hits give high values.
Consider `CCCNC(=O)c1ccc(Cl)c(Cl)c1`, for which the inhibition (in general, the change of the read-out against control, counted positive when it falls) is -2.2%.

For `CCOC(=O)C1=C(CSc2nccn2C)NC(=O)NC1c1ccc(OC)cc1` (stereo unspecified), the inhibition was 31.3%.

`CCOC(=O)c1[nH]c2ccc(OC)cc2c1NC(=O)CCN1CCN(Cc2ccccc2)CC1`: the inhibition is 32.7%.

Take `COC(=O)c1ccc(NC(=O)C(C)N2C(=O)c3ccccc3C2=O)cc1` (stereo unspecified): the inhibition is 11.8%.

As for `Cc1ccc(C)c(N2CCN(S(=O)(=O)c3ccc4c(c3)oc(=O)n4C)CC2)c1`, the inhibition is 4.3%.

Turning to `O=C(CNC(=O)OCc1ccccc1)Oc1cc2oc(=O)cc(-c3ccccc3)c2cc1Cl`, the inhibition was 27.8%.

Turning to `CCCC1NC(=O)NC(C)=C1C(=O)OCC` (stereo unspecified), the inhibition was 17%.

As to `CC1(C)Cc2c(sc3nc4n(c(=N)c23)CCCCC4)CO1`, the inhibition was -6.4%.

`CC1CCCCN1CC(=O)NCc1ccc2c(c1)OCO2` (stereo unspecified): the inhibition is 69.6% (active).

As for `COc1ccc(OC)c(Nc2nc(-c3ccc(O)c(O)c3)cs2)c1`, the inhibition was 27.6%.

Take `COc1ccc(Cn2c(=O)sc3ccccc32)cc1OC`: the inhibition was 99.8% (active).

On to `O=C(COC(=O)c1n[nH]c2ccccc12)NCc1ccccc1`, for which the inhibition was 76.4% (active).

With `Cn1c(Cn2nnc3ccccc32)nnc1SCC(=O)c1ccccc1F`, the inhibition was 7.9%.

For `Cc1ccc(/C=N/NC(=O)c2sccc2OCc2ccc(F)cc2)cc1`, the inhibition is -8.9%.

Regarding `Cc1nc(SCC(=O)c2ccccc2)c([N+](=O)[O-])[nH]1`, the inhibition was 23.7%.

`COc1cc(OC)c(C(=O)NC2CCCCCC2)cc1OC`: the inhibition is 43.7%.

For `O=C(Nc1cccnc1)c1noc2c1CCCCC2`, the inhibition was 64.2% (active).

Regarding `CCC(=O)N1CCN=C1SCc1ccc(F)cc1`, the inhibition was 78.7% (active).

Regarding `Cc1ccc2nc(S(=O)(=O)O)[nH]c2c1`, the inhibition was -14.4%.

For `C1=C(N2CCOCC2)/C(=C/c2nc3ccccc3[nH]2)CC1`, the inhibition is 20.6%.

As to `Cc1ccc2[nH]c3c(=O)n(Cc4ccccn4)cnc3c2c1`, the inhibition is -0.8%.

For `CCOC(=O)c1sc(/N=C/Nc2nc(C)c(C(=O)OCC)s2)nc1C`, the inhibition was 7.2%.

Turning to `Nc1nc2n(n1)C(c1ccco1)CC(c1ccc(Cl)c(Cl)c1)N2` (stereo unspecified), the inhibition was 31%.

For `COC(=O)c1cc(C(=O)OC)cc(N2C(=O)CC(N3CCN(c4ccccc4)CC3)C2=O)c1` (stereo unspecified), the inhibition is 12.1%.

As for `COc1ccc(N2C(=O)CN=C2Nc2cccc(C)c2C)cc1OC`, the inhibition is 17.1%.

On to `COc1ccc(OC)c(NC(=O)CCN2CCC(C)CC2)c1`, for which the inhibition was 89.8% (active).

In the case of `C=C(Br)Cn1c(CCCC)nc2ccccc21`, the inhibition was 63.8% (active).

`COc1cc2ccccc2cc1C(=O)Nc1ccc(S(=O)(=O)Nc2cc(C)on2)cc1`: the inhibition was -10.1%.

`Nc1ncc(-c2cc3ccccc3oc2=O)s1`: the inhibition was 51.3% (active).

Regarding `Cc1cccc(N2C(=O)c3cccnc3C2=O)c1`, the inhibition is 10.5%.

With `N#Cc1nc(N)nc(N(c2ccccc2)c2ccccc2)n1`, the inhibition is 10.4%.

For the compound `O=C(NCc1ccco1)c1nc2ncccn2n1`, the inhibition was -0.7%.

In the case of `O=S(=O)(c1ccc(F)cc1)n1ccc(-c2cnc(-c3ccccc3)s2)n1`, the inhibition was 13.6%.

Regarding `CCSc1nc(=S)n(CC)c(C)c1C(C)=O`, the inhibition is -23.9%.

Take `O=C(Nc1nnc(SCc2ccccc2)s1)c1ccco1`: the inhibition was 2.5%.

For `Cc1ccc(S(=O)(=O)N2C3C=CC(C3)C2C(=O)O)cc1` (stereo unspecified), the inhibition was 10.3%.

On to `CCOC(=O)Nc1ccc2c(c1)N(C(=O)CN1CCN3CCCC3C1)c1ccccc1CC2` (stereo unspecified), for which the inhibition is 18.2%.

With `CC1CCN(C(NC(=O)c2ccco2)C(=O)c2ccccc2)CC1` (stereo unspecified), the inhibition is 35.9%.

Consider `C=CCN(C(=O)Cn1ncc2c1-c1cc(C)ccc1OC2)c1ccccc1`, for which the inhibition was 63.4% (active).

As for `CCOC(=O)Cc1csc(NC(NC(=O)OCC)(C(F)(F)F)C(F)(F)F)n1`, the inhibition was 13.5%.

Consider `Cc1nn(-c2ccccn2)c2c1C(c1ccncc1)C1=C(CC(C)(C)CC1=O)N2` (stereo unspecified), for which the inhibition is 98.7% (active).

On to `CCOc1ccc(Cn2nnc(C(=O)Nc3ccc(OC)cc3OC)c2N)cc1`, for which the inhibition was -21.9%.

As for `c1ccc(Cc2nn3c(Cn4cnc5ccccc54)nnc3s2)cc1`, the inhibition is 39%.

For `C/C(=N\NC(=O)c1nc(C)cc(C)n1)c1ccccc1`, the inhibition is -4%.

Take `Nc1ccc(Nc2ccccc2)cc1`: the inhibition is 36.6%.

On to `O=C1CSC(c2cccc(F)c2)N1c1ccccc1F` (stereo unspecified), for which the inhibition was 32.9%.

Regarding `Cn1c(=O)n(C)c2cc(/C=N/NC(=O)c3cccc(Br)c3)ccc21`, the inhibition is 6.4%.

Turning to `Cc1cccc2c(=O)n3c(nc12)CCCCC3`, the inhibition is 28.1%.

Consider `COC(=O)c1ccc(NC(=O)CN(c2ccc(C)cc2)S(=O)(=O)c2c(C)n[nH]c2C)cc1`, for which the inhibition was 35%.

On to `Cc1nc2ccccc2c(-c2ccccc2)c1C(=O)c1ccccc1`, for which the inhibition was 12%.

For `CCCCc1nnc(NC(=O)CSc2nc(C)cc(=O)[nH]2)s1`, the inhibition was 4.3%.

On to `CCCCOC(=O)c1ccc(N2C(=O)CC(N3CCN(C/C=C/c4ccccc4)CC3)C2=O)cc1` (stereo unspecified), for which the inhibition was 86.2% (active).

`CCOP1(=O)C=C(C(C)(C)C)OC1c1ccc(F)cc1` (stereo unspecified): the inhibition was 15.6%.

For `O=c1cc(CSc2ccccn2)nc(N2CCN(c3ccccc3)CC2)[nH]1`, the inhibition is -0.6%.

`O=C(NC1CCCCC1)C1c2ccccc2C(=O)N1Cc1ccco1` (stereo unspecified): the inhibition is 12.4%.

With `CCOC(=O)CSc1nnc(CNc2nc(-c3ccccc3)cs2)n1C`, the inhibition is 35%.

Take `Cc1cc(C)c(C#N)c(SCc2ccc3c(c2)OCO3)n1`: the inhibition is 96.5% (active).

Regarding `CCOc1ccccc1/C=c1\sc2nc(-c3ccco3)nn2c1=O`, the inhibition is 15.4%.

`Cc1ccc(S(=O)(=O)c2c(N)n(C)c3nc4ccccc4nc23)cc1`: the inhibition is 47.7%.

Turning to `COC(=O)C1=CN(C)C=C(C(=O)OC)C1c1ccc(Cl)cc1Cl`, the inhibition is 74.5% (active).

As to `CCN1C(=O)/C(=C2/Sc3ccccc3N2CCCS(=O)(=O)O)SC1=S`, the inhibition is 0%.
